Measurements reported in PubChem BioAssay AID651658 (Broad Institute, 2012).
Screen size: about 340,000 compounds; about 5,100 (1.5%) were called active.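 The calls were made as follows: active = mean Tm shift, scaled 0 neutral to 100 positive control, at about 1.3% or above, every replicate too (limit read from the data); inconclusive = no clear call, values can overlap the other calls; inactive = the rest.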 The full list was thinned out, with actives kept by preference.

Biological target: Fibroblast growth factor 22 (Homo sapiens) (UniProt Q9HCT0)
Sequence (Q9HCT0 whole entry, looked up): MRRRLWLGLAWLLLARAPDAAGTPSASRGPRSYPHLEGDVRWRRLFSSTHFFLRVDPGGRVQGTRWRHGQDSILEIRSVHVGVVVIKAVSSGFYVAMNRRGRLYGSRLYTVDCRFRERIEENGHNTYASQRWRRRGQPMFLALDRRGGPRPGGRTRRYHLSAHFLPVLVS
Test: FGF22 ligand-induced thermal stabilization – biophysical, thermal shift, single point, FGF22 synaptogenesis inhibitor project, primary screen (AID 651658)
Conditions: recombinant FGF22 thermal shift, SYPRO orange fluorescence; at 9.99 µM; active compounds read high; percent of sucrose octasulfate shift, DMSO zero

| SMILES | activity (Tm shift, normalised) |
| --- | --- |
| Cc1ccc2[nH]cc(CCNC(=O)C3CCCCC3)c2c1 | -0.161% (inactive) |
| CC(C)c1ccc(OCC(O)CN2CCN(c3ccccn3)CC2)cc1 (configuration not stated) | -0.21% (inactive) |
| CC(C)NC(=O)N(C)C[C@H]1OCCCC[C@H](C)Oc2ccc(NC(=O)CCC(F)(F)F)cc2C(=O)N([C@@H](C)CO)C[C@@H]1C | -0.59% (inactive) |
| CCc1ccccc1NC(=O)CSc1nnc(-c2ccncc2)o1 | -0.04% (inactive) |
| CCCC(=O)Nc1ccc2c(c1)OC[C@H](C)N(CCC)C[C@@H](C)[C@@H](OC)CN(C)C2=O | 0.113% (inactive) |
| C/C=C/c1ccc2c(c1)O[C@H](CN(C)C(=O)Cc1ccncc1)[C@@H](C)CN([C@@H](C)CO)S2(=O)=O | -0.034% (inactive) |
| C[C@@H]1CN([C@@H](C)CO)S(=O)(=O)c2ccc(C3=CCCC3)cc2O[C@H]1CN(C)C(=O)CC1CC1 | -0.028% (inactive) |
| C[C@H]1CN([C@@H](C)CO)C(=O)c2cc(N(C)C)ccc2O[C@@H]1CN(C)Cc1ccccc1 | 0.118% (inactive) |
| COc1ccc(-n2nnnc2SCC(=O)c2ccc(OC)c(OC)c2)cc1 | -0.381% (inactive) |
| O=C(CCl)N(Cc1cccc([N+](=O)[O-])c1)c1cccc(Cl)c1 | 43.2% (active) |
| COC(=O)C1=CN(c2c(C)cc(C)cc2C)C(N)=C(C#N)C1c1cccc(F)c1 (configuration not stated) | -0.26% (inactive) |
| O=C(NNC(=O)c1ccc(Cl)cc1Cl)c1cccs1 | 43.3% (active) |
| Cc1ccc(-n2c(C)cc(C(=O)CSc3nnc4ccccn34)c2C)cc1 | 43.1% (active) |
| CCc1cc2cc(OC)ccc2nc1SCC(=O)Nc1cc(OC)c(OC)cc1C(=O)O | 43.1% (active) |
| O=C(NC(=S)Nc1cccc2c(O)cccc12)c1cccc(Br)c1 | -0.32% (inactive) |
| Cn1cccc1/C=C1\SC(=O)N(CC(=O)Nc2ccc(F)cc2)C1=O | 43% (active) |
| CC(C)=C1C2CCC1C1C(=O)N(NC(=O)c3ccco3)C(=O)C21 (configuration not stated) | -0.011% (inactive) |
| COCCn1cnc2c1c(=O)n(Cc1ccc(Br)cc1)c(=O)n2Cc1ccccc1 | 0.138% (inactive) |
| COc1ccc(NC(=O)Nc2ccc3c(c2)[C@H]2C[C@H](CC(=O)NC4CCCCC4)O[C@H](CO)[C@H]2O3)cc1 | 0.101% (inactive) |
| C[C@@H]1CCCCO[C@H](CN(C)C(=O)NC2CCCCC2)[C@H](C)CN([C@H](C)CO)C(=O)c2cc(NC(=O)c3ccncc3)ccc2O1 | 0.182% (inactive) |
| CCOc1ccc(S(=O)(=O)NCCC(=O)N2CCCCCCC2)cc1 | 0.162% (inactive) |
| C[C@@H]1CN([C@H](C)CO)S(=O)(=O)c2ccc(-c3ccccc3)cc2O[C@@H]1CN(C)C(=O)CC1CC1 | -0.061% (inactive) |
